Screening results deposited in PubChem by National Center for Advancing Translational Sciences (NCATS).
IL-1B inflam inh – qHTS for Inhibitors of Inflammasome Signaling: IL-1-beta AlphaLISA Primary Screen; THP-1 LPS/ATP IL-1B secretion, AlphaLISA, 16 h; stronger effect = lower value; activity change, % at 57.5 µM; actives 4.7% (n = 360,000); AID 743279, 2014; in the data active means activity change below about -50%; inconclusive means mostly about -30% to -49%
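Secreted IL-1B measured by AlphaLISA bead assay after 16 h compound exposure of THP-1 cells; compounds (final up to 57.5 uM) added 1 h before LPS (250 ng/mL) and ATP (1.25 mM) stimulation; lower signal means less secretion.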
HT1080NT lethal – qHTS for induction of synthetic lethality in tumor cells producing 2HG: qHTS for the HT-1080-NT fibrosarcoma cell line; AID 686970, 2013; Potency, µM (titrated, usually from 46.1 µM), for the others: top-dose activity, negative = less viability, actives largely listed as cytotoxic; HT-1080-NT fibrosarcoma viability, CellTiter-Glo ATP luminescence, 48 h; actives 1.6% (n = 360,000);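 further: NT is the 2HG producing partner of a matched IDH1 knockdown line; potency means the concentration at half of the fitted maximal effect; 0% = DMSO-treated cells and -100% = media-only wells without cells; nearly all actives have a fitted effect of over 55% in size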
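Luminescent CellTiter-Glo readout after 48 hours of compound exposure at 37 degrees C defined viability of HT-1080-NT cells. Activity was normalized to DMSO wells and cell-free media wells; concentration-response curves were fitted and assigned curve classes.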
ALOX12 inh – Primary qHTS assay for inhibitors of human arachidonate 12S-lipoxygenase (ALOX12): Round 2 | AID 1671190, 2021 | Potency, µM (titrated, usually from 108 µM), for inactives: at the top dose activity change, negative = inhibition, most hits filed as inhibitors | purified 12hLO, xylenol orange hydroperoxide absorbance | actives 1.1% (n = 580,000) | Polyunsaturated fatty acid lipoxygenase ALOX12 (Homo sapiens), P18054; further: potency means the concentration at half of the fitted maximal effect
Target sequence (P18054 whole entry, looked up): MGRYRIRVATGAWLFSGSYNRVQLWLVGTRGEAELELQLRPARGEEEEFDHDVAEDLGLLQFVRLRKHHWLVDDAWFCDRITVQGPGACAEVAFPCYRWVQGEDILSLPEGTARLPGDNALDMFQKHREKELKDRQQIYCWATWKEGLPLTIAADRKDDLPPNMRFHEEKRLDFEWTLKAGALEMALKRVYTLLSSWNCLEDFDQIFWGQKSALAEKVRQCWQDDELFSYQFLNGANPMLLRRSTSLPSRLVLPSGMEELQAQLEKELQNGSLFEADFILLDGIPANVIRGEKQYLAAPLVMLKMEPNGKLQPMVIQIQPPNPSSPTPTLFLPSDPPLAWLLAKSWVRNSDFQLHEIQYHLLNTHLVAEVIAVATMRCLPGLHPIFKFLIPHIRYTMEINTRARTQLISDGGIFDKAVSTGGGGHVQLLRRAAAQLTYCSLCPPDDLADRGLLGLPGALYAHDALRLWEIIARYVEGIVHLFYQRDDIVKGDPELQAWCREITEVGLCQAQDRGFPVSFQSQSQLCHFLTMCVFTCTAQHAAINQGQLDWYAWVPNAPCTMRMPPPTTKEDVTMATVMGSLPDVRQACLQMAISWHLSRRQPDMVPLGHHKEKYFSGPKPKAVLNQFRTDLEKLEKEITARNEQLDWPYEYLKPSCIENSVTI
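Hydroperoxide product was detected by ferrous iron/xylenol orange as the 573 to 405 nm absorbance ratio. Arachidonic acid at 40 uM (final) was turned over for 30 min at room temperature by 150 nM human 12hLO, pH 7.0 Hepes buffer, after 15 min compound preincubation.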
TDP1 cell CPT – qHTS for Inhibitors of human tyrosyl-DNA phosphodiesterase 1 (TDP1): qHTS in cells in presence of CPT; chicken DT40 Tdp1-/-;hTDP1 cells + 20 nM CPT, ATP luminescence, 48 h; Potency, µM (series often up to 46.2 µM), for inactives: at the highest dose activity change, negative = growth inhibition, usual class: inhibitors; actives 12% (n = 420,000); further: potency means the concentration at half of the fitted maximal effect; nearly all actives have a fitted effect of over 55% in size
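Cell growth measured by CellTiter-Glo luminescence after a minimum 48 h, 37 C compound exposure with 20 nM CPT in Tdp1-knockout DT40 cells stably expressing hTDP1, seeded 400/well; qHTS titration format.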
DT40 TDP1 no CPT – qHTS for Inhibitors of human tyrosyl-DNA phosphodiesterase 1 (TDP1): qHTS in cells in absence of CPT. DT40 Tdp1-/- hTDP1 cells, no CPT, ATP luminescence, 48 h. Potency, µM (highest dose often 46.2 µM), for inactives: top-dose activity change, negative = growth inhibition, usual class: inhibitors. actives 15% (n = 420,000); further: potency means the concentration at half of the fitted maximal effect; nearly all actives have a fitted effect of over 55% in size
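DT40 Tdp1-/-;hTDP1 cells, no CPT (DMSO vehicle only), 400 cells/well; compounds pin-transferred; ≥48 hr, 37 °C; CellTiter-Glo 30 min RT dark, luminescence read.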
HT1080 IDH1KD tx – qHTS for induction of synthetic lethality in tumor cells producing 2HG: qHTS for the HT-1080-IDH1KD cell line. HT-1080 IDH1 knockdown viability, ATP luminescence, 48 h. Potency, µM (series often up to 46.1 µM), for the others: at the highest dose activity, negative = toxicity, usual class: cytotoxic. actives 2% (n = 360,000). AID 686971, 2013;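 further: potency means the concentration at half of the fitted maximal effect; 0% = DMSO wells and -100% = cell-free medium wells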
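% activity derives from luminescence (CellTiter-Glo), normalised to DMSO and no-cell wells. HT-1080-IDH1KD cells, 750/well, had 48 h compound exposure at 37 °C.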
* hit, by the source's call; ? = inconclusive; . = not tested or not shown; ! = repeats disagree; [ ] = remark or other dose. Only a selection was taken, and hits are over-represented in it overall. Unless noted, the call rests on the fitted dose curve; in most records, active means well fitted curve in the direction sought with a large enough effect; inconclusive means small, poorly fitted or top-dose-only effect, or another doubt; inactive means no such curve, though single readings can be large; an effect the other way counts as inactive or inconclusive. Unless noted, on the % scale 0 is the no-effect control and ±100 the full control effect.

SMILES	IL-1B inflam inh	HT1080NT lethal	ALOX12 inh	TDP1 cell CPT	DT40 TDP1 no CPT	HT1080 IDH1KD tx
COCCC(=O)Nc1ccc2c(c1)CN(C(=O)c1ccc(CSC)o1)CC2	11.2	-3.2%	-7.8%	-28.2%	2.91µM*	1.2%
Oc1cccc(O)c1O	.	.	.	5.96µM*	?	.
COc1ccc(-c2nnc(SCC(=O)NCc3ccc(C)cc3)nc2-c2ccc(OC)c(OC)c2)cc1OC	.	.	-13.5%	14.6µM*	18.4µM*	.
COc1ccc(NC2=Nc3ccccc3N3C2=Nc2c(c(C)nn2-c2ccc(C)cc2)C3c2cccnc2)cc1 (stereo not drawn)	-8.1	8.8%	2.2%	20.6µM*	?	5.6%
CCCCOc1ccccc1C1C(C(=O)OC)=C(C)N(C)C(C)=C1C(=O)OC	-16.5	5.8%	-17.4%	?	23.1µM*	-2.8%
CCC(=O)c1ccc(OCC(=O)OCC(=O)N(C)CC(=O)Nc2ccc(F)cc2)cc1	19.3	-9.3%	-3.7%	-18.0%	2.3%	5.1%
COc1ccc(Cc2n[nH]c(=S)n2NC(=O)Nc2ccc(Cl)c(Cl)c2)cc1	-23.0	0.0%	?	10.3µM*	7.31µM*	-9.6%
CC(C)Oc1cccc(NC(=O)/C=C/c2ccc(F)cc2)c1	.	.	26.6%	.	.	.
CC1(CNC(=O)c2cnccn2)CCOCC1	.	.	-9.5%	.	.	.
Cc1ccc(OCC(=O)Nc2ccc3c(c2)OCO3)cc1C	-8.4	6.4%	4.2%	-6.0%	25.9µM*	-4.8%
Cc1cccc(CSc2nnc(-c3cccs3)n2Cc2ccco2)c1	-6.1	-0.3%	0.0%	?	?	?
C/C(CC(=O)Nc1ccc(OCc2ccccc2)cc1)=N\NC(=O)C(=O)Nc1ccc(C)c(Cl)c1	6.5	18.4µM*	15.0%	?	18.4µM*	?
O=C(O)[C@H]1C[C@H](C(=O)NCc2ccncc2)CN(C(=O)C2CCCC2)C1	.	.	9.3%	.	.	.
O=C1c2c(nc(CNC3CCOCC3)n2Cc2ccccc2)NCCN1CC1CC1	.	.	54.5%[176 µM]	.	.	.
CC(=O)Nc1cccc(-c2nnc(SCC(=O)c3ccc([N+](=O)[O-])cc3)o2)c1	.	.	-23.2%	.	.	.
CC(=O)Nc1cccc(-c2ccnc3c2CC(C(=O)Nc2ccc(F)c(Cl)c2)O3)c1 (stereo not drawn)	-18.5	?	?	18.4µM*	18.4µM*	?
Cc1cccc(-n2cc(-c3ccccc3)c3c(=O)[nH]cnc32)c1	-87.7*	-7.9%	?	0.3%	-24.7%	-14.1%
Cc1cccc(C(=O)N/N=C/c2ccc3c(c2)OCO3)n1	-0.6	-1.3%	0.0%	-1.8%	-12.9%	-1.8%
CCOC(=O)[C@]12CCCC=C1N(Cc1ccco1)C(=O)[C@H](CC(=O)NCC13CC4CC(CC(C4)C1)C3)C2	-55.4*	?	?	25.9µM*	?	?
Cn1c(NC(=O)c2ccc(F)cc2)c(-c2cccs2)c(=O)c2ccccc21	-57.8*	8.5%	-2.2%	?	?	-6.1%
CC1(C)C(=O)N(CCOc2ccccc2)[C@H]2CN(Cc3ccc4c(c3)CCO4)C[C@H]2[S+]1(=O)[O-]	.	.	4.1%	.	.	.
O=C(c1ccccc1)c1ccc(CN2C(=O)c3ccccc3C2=O)o1	8.1	-0.7%	3.9%	-4.9%	-1.7%	5.4%
COc1ccc2oc(C(=O)OC(C)C(=O)N3CCC(C)CC3)c(C)c2c1 (stereo not drawn)	-2.9	-3.2%	365.9%	?	14.6µM*	-4.9%
Nc1ncccc1CN1CC[C@@H]2OCC(=O)N(Cc3c[nH]c4ccccc34)[C@H]2CC1	.	.	-10.1%[176 µM]	.	.	.
COc1ccc(-c2noc([C@@H]3CCCN3C(=O)c3ccc(F)cc3Cl)n2)cc1OC	.	.	6.7%	.	.	.
